Laboratory results as given in PubChem BioAssay AID1159580 (chemical genetic matrix, 2015).
Among all 5,500 compounds or so, about 2,000 (36%) were called active. About 18% were inconclusive and are not listed. Rule as the data show it: active = normalized growth mostly below about 0.91 (no sharp cut-off); inconclusive = no clear call, values can overlap the other calls; inactive = mostly above about 0.92. The list shows a part of the results.

Assay: chemical genetic growth profiling, strain panel (AID 1159580);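 also: tested at 20 µM; growth read once vehicle control cultures reached saturation at 30 °C; 1 = growth at the plate median or of vehicle wells; lower values mean less growth of the strain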
Conditions: S. cerevisiae deletion strains, growth OD

Measured: normalized growth

NCCNS(=O)(=O)c1cccc2cnccc12
inactive: locus YAL040C, strain CLN3, active compounds read low 1.02 | locus YCL061C, strain MRC1 (second series), active compounds read low 1.01 | locus YDR363W, strain ESC2, active compounds read low 0.973 | locus YER002W, strain NOP16, active compounds read low 0.988 | locus YGR078C, strain PAC10, active compounds read low 0.968 | locus YGR229C, strain SMI1, active compounds read low 0.972 | locus YNL128W, strain TEP1, active compounds read low 0.986 | locus YNL153C, strain GIM3, active compounds read low 1.05 | locus YNL175C, strain NOP13, active compounds read low 0.958 | locus YNL197C, strain WHI3, active compounds read low 0.917 | locus YNL224C, strain SQS1, active compounds read low 0.98 | locus YNL322C, strain KRE1, active compounds read low 0.98 | locus YOR083W, strain WHI5 (second series), active compounds read low 0.923 | locus YPL241C, strain CIN2, active compounds read low 0.998

Cc1nc(N)cc(C[n+]2csc(CCO)c2C)n1
inactive: locus YAL021C, strain ccr4, active compounds read low 0.946 | locus YAL026C, strain drs2, active compounds read low 0.974 | locus YAL030W, strain snc1, active compounds read low 0.981 | locus YBL061C, strain skt5, active compounds read low 0.983 | locus YBR009C, strain hhf1, active compounds read low 0.979 | locus YBR023C, strain chs3, active compounds read low 0.998 | locus YBR171W, strain sec66, active compounds read low 0.971 | locus YBR231C, strain swc5, active compounds read low 0.987 | locus YBR279W, strain paf1, active compounds read low 0.985 | locus YCL011C, strain gbp2, active compounds read low 0.966 | locus YCL016C, strain dcc1, active compounds read low 0.992 | locus YCL061C, strain MRC1, active compounds read low 0.977 | locus YCL069W, strain vba3, active compounds read low 0.981 | locus YCR088W, strain abp1, active compounds read low 0.98 | locus YDL005C, strain med2, active compounds read low 0.984 | locus YDL040C, strain nat1, active compounds read low 0.988 | locus YDR001C, strain nth1, active compounds read low 0.974 | locus YDR069C, strain doa4, active compounds read low 0.984 | locus YDR137W, strain rgp1, active compounds read low 0.966 | locus YDR159W, strain sac3, active compounds read low 0.965 | locus YDR195W, strain ref2 0.944 | locus YDR297W, strain sur2, active compounds read low 0.979 | locus YDR334W, strain swr1, active compounds read low 0.955 | locus YDR335W, strain msn5, active compounds read low 0.966 | locus YDR392W, strain spt3, active compounds read low 0.973 | locus YEL003W, strain gim4, active compounds read low 0.971 | locus YEL037C, strain rad23, active compounds read low 0.967 | locus YEL061C, strain CIN8 (second series), active compounds read low 0.974 | locus YER015W, strain faa2, active compounds read low 0.975 | locus YER016W, strain bim1, active compounds read low 0.979 | locus YER111C, strain swi4, active compounds read low 0.992 | locus YER155C, strain BEM2 (second series), active compounds read low 0.975 | locus YFR010W, strain ubp6, active compounds read low 0.962 | locus YGL167C, strain pmr1, active compounds read low 0.973 | locus YGL173C, strain kem1, active compounds read low 0.979 | locus YGL227W, strain vid30, active compounds read low 0.987 | locus YGL240W, strain doc1, active compounds read low 0.98 | locus YGL253W, strain hxk2, active compounds read low 0.986 | locus YHR013C, strain ard1, active compounds read low 0.986 | locus YHR027C, strain rpn1, active compounds read low 0.988 | locus YHR030C, strain SLT2, active compounds read low 0.954 | locus YHR079C, strain IRE1, active compounds read low 0.942 | locus YHR142W, strain chs7, active compounds read low 0.963 | locus YJL092W, strain hpr5, active compounds read low 0.966 | locus YJL095W, strain BCK1 (second series), active compounds read low 0.978 | locus YJL095W, strain BCK1, active compounds read low 0.968 | locus YJL115W, strain asf1, active compounds read low 0.969 | locus YJL129C, strain trk1, active compounds read low 0.965 | locus YJL154C, strain vps35, active compounds read low 0.988 | locus YJL164C, strain tpk1, active compounds read low 0.985 | locus YJL166W, strain qcr8, active compounds read low 0.981 | locus YJL187C, strain SWE1, active compounds read low 0.99 | locus YJR066W, strain TOR1, active compounds read low 0.932 | locus YKL160W, strain elf1, active compounds read low 0.981 | locus YKR026C, strain gcn3, active compounds read low 0.97 | locus YKR091W, strain srl3, active compounds read low 0.978 | locus YLL001W, strain dnm1, active compounds read low 0.983 | locus YLL026W, active compounds read low 0.988 | locus YLL041C, strain sdh2, active compounds read low 0.98 | locus YLR027C, strain aat2, active compounds read low 0.986 | locus YLR113W, strain HOG1, active compounds read low 0.941 | locus YLR221C, strain rsa3, active compounds read low 0.982 | locus YLR258W, strain gsy2, active compounds read low 0.986 | locus YLR262C, strain YPT6 (second series), active compounds read low 0.992 | locus YLR320W, strain mms22, active compounds read low 0.988 | locus YLR342W, strain FKS1, active compounds read low 0.991 | locus YLR357W, strain rsc2, active compounds read low 0.99 | locus YLR370C, strain arc18, active compounds read low 0.979 | locus YLR384C, strain iki3, active compounds read low 0.983 | locus YML120C, strain ndi1, active compounds read low 0.962 | locus YMR058W, strain fet3, active compounds read low 0.969 | locus YMR125W, strain sto1, active compounds read low 0.946 | locus YMR129W, active compounds read low 0.97 | locus YMR205C, strain PFK2, active compounds read low 1.01 | locus YMR231W, strain pep5, active compounds read low 0.992 | locus YNL071W, strain lat1, active compounds read low 0.988 | locus YNL183C, strain NPR1, active compounds read low 0.926 | locus YNL209W, strain ssb2, active compounds read low 0.981 | locus YNL248C, strain rpa49, active compounds read low 0.948 | locus YNL322C, strain KRE1 (second series), active compounds read low 0.964 | locus YNR049C, strain mso1, active compounds read low 0.978 | locus YOR001W, strain rrp6, active compounds read low 0.95 | locus YOR070C, strain gyp1, active compounds read low 0.998 | locus YOR080W, strain dia2, active compounds read low 0.971 | locus YOR083W, strain WHI5, active compounds read low 0.969 | locus YOR106W, strain vam3, active compounds read low 0.972 | locus YOR231W, strain MKK1, active compounds read low 0.96 | locus YOR265W, strain rbl2, active compounds read low 0.983 | locus YOR270C, strain vph1, active compounds read low 0.94 | locus YOR290C, strain snf2, active compounds read low 0.975 | locus YPL051W, strain arl3, active compounds read low 0.996 | locus YPL078C, strain atp4, active compounds read low 0.976 | locus YPL106C, strain sse1, active compounds read low 0.953 | locus YPL240C, strain hsp82, active compounds read low 0.972 | locus YPL256C, strain CLN2, active compounds read low 0.95
